In the library only some 1.1% were active in any assay of this set; here they are far more common.
Mtb BioA inh: M. tuberculosis BioA enzyme inhibitors, primary screen, biochemical, plate reader, single point, HTS; 7,8-diaminopelargonic acid synthase BioA (Mycobacterium tuberculosis); purified M. tuberculosis BioA enzyme; inhibition, % at 9.99 µM; actives 0.096% (n = 360,000); AID 602481, 2012; in the data active means inhibition above about 40%; inconclusive means no clear call, values can overlap the other calls
MazEF act: activators of E. coli MazEF toxin-antitoxin RNase, primary screen, biochemical, fluorescence, uHTS. activation, % at 20 µM. Endoribonuclease toxin MazF (Escherichia coli (strain K12)), P0AE70. AID 504720, 2011. actives 0.32% (n = 350,000). FAM/BHQ RNA-DNA oligo cleavage fluorescence, 5 h; in the data active means activation above about 50%
Target sequence (P0AE70 whole entry, looked up): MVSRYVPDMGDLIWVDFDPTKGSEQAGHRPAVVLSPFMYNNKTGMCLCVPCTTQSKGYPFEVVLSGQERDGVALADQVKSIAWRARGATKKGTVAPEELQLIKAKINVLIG
BJeLR viability: MLPCN primary cell-based screen for lethality selective to Ras in HRASV12 cells. BJeLR (HRASV12) viability, CellTiter-Glo ATP luminescence, 48 h. inhibition, % (no concentration beside the values). actives 0.17% (n = 300,000); in the data active means inhibition above about 50%; inconclusive means no clear call, values can overlap the other calls
PfHsp40 rescue: rescue of yeast from PfHsp40 toxicity, primary screen, S. cerevisiae, ATP luminescence | S. cerevisiae expressing PfHsp40, growth rescue | growth rescue, % at 12.5 µM | actives 0.68% (n = 340,000) | AID 504582, 2011; in the data active means growth rescue above about 28%, passing the limit was not always enough; inconclusive means no clear call, values can overlap the other calls;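 further: yeast W303a lacking pdr1 and pdr3 grown in galactose medium; growth measured after three days at 30 °C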
Yp Topo-I inh: Yersinia pestis topoisomerase I inhibitors, primary screen, biochemical, cleavage product accumulation, plate reader, single point; DNA topoisomerase I (Yersinia pestis CO92); Y. pestis Topo-I cleavage product accumulation; activity, % at 10 µM; actives 0.064% (n = 360,000); AID 504884, 2011; in the data active means activity above about 50%, passing the limit was not always enough; inconclusive means no clear call, values can overlap the other calls
3CLpro inhibitor: SARS-CoV 3CLpro protease inhibitors, primary screen, biochemical, quenched FRET; AID 1706, 2009; Replicase polyprotein 1ab (Severe acute respiratory syndrome coronavirus), P0C6X7; inhibition, % at 6 µM; recombinant SARS-CoV 3CLpro, quenched FRET peptide cleavage; actives 0.14% (n = 290,000); in the data active means inhibition above about 12%
Hits are given with their value; 0 = inactive; ? = inconclusive; - = no result given.

SMILES	Mtb BioA inh	MazEF act	BJeLR viability	PfHsp40 rescue	Yp Topo-I inh	3CLpro inhibitor
CC(=O)NC1=NN(C(C)=O)C(c2cccs2)S1 (stereo not drawn)	0	0	0	39.9	0	0
Cc1cccnc1NC(=S)NCCc1ccccc1	-	0	0	60	0	0
O=C(c1ccccc1F)N1CCN(c2cccc(C(F)(F)F)c2)CC1	0	0	0	121	0	0
Cc1ccc(CC(=O)O/N=C(\N)c2ccccn2)cc1	0	0	0	0	0	0
CC(C)(C)n1nc(-c2ccc(F)cc2)c2c(N)ncnc21	0	0	0	454.5	0	0
CC12CN3CC(C)(CN(C1)C3c1ccccc1Cl)C2O (stereo not drawn)	0	0	0	0	0	0
Cc1ccc(-c2csc(NC(=O)c3cccc(C)c3)c2C(=O)O)cc1	0	0	0	60	0	-
COc1ccc(-c2oc3c(OC)c(OC)c(OC)c(O)c3c(=O)c2OC)cc1OC	0	0	0	71.2	0	0
CCOCCCNc1nc2c(C)cccn2c(=O)c1/C=C1\SC(=S)N(C(C)CC)C1=O (stereo not drawn)	0	603	0	0	0	0
CCN(CC)C(=O)Cn1cc(C=C2C(=O)N(C)C(=O)N(C)C2=O)c2ccccc21	0	0	0	0	0	0
COc1ccc(C#Cc2cnc3c(c2)C(=O)N([C@H](C)CO)C[C@H](C)[C@H](CN(C)C(=O)c2ccccc2F)O3)cc1	0	-	-	-	-	-
COc1ccc(CNC(=O)CN(Cc2ccc(C)cc2)S(=O)(=O)c2ccc(Cl)cc2)cc1	0	0	0	0	52	0
Cc1cc(C(=O)N/N=C/c2cccc([N+](=O)[O-])c2)c(C)n1-c1ccccc1	-	0	0	0	0	0
Cc1cccc(N(C(=O)Cn2nnc3ccccc32)C(C(=O)NCc2ccco2)c2ccncc2)c1 (stereo not drawn)	0	0	0	0	0	0
CN[C@H]1C[C@H]2O[C@@](C)([C@H]1OC)n1c3ccccc3c3c4c(c5c6ccccc6n2c5c31)C(=O)NC4	-	-	107	-	-	0
O=C(N/N=C/c1cc(Cl)cc([N+](=O)[O-])c1O)c1ccccc1NS(=O)(=O)c1cccs1	0	0	0	243.9	0	0
O=C(c1ccc2c(=O)n(Cc3ccc4c(c3)OCO4)c(=O)[nH]c2c1)N1CCN(c2ccccc2)CC1	0	62	0	0	0	0
C[C@H](CO)N1C[C@H](C)[C@@H](CN(C)C(=O)Nc2ccc(F)cc2)OCCCC[C@H](C)Oc2ccc(NC(=O)Nc3ccccc3)cc2C1=O	0	-	-	-	-	-
CC12CN3CC(C)(CN(C1)C3c1ccccc1F)C2 (stereo not drawn)	-	0	0	60.9	0	0
O=C(NCCCc1ccccc1)c1c(O)nc2sccn2c1=O	0	0	0	178	0	-
C[C@@H]1CCCCO[C@@H](CN(C)S(=O)(=O)c2ccc(F)cc2)[C@H](C)CN([C@@H](C)CO)C(=O)c2cc(NS(=O)(=O)c3cccs3)ccc2O1	0	-	-	-	-	-
COc1ccccc1C(=O)N/C(N)=N/c1nc2ccccc2o1	0	61	0	0	0	0
CCCCCCSc1ccc(-c2nc3ccccn3c2NCCCC)cc1	0	0	0	324	0	-
CO[C@H]1CN(C)C(=O)c2cc(NC(=O)c3ccccc3)ccc2OC[C@H](C)N(C)C[C@@H]1C	0	-	-	-	-	-
Cc1ccc(S(=O)(=O)N2C[C@@H](O)COC[C@@H]3O[C@@H](CC(=O)NCCN4CCCCC4)CC[C@H]32)cc1	0	-	-	-	-	-
SMILES	Mtb BioA inh	MazEF act	BJeLR viability	PfHsp40 rescue	Yp Topo-I inh	3CLpro inhibitor
COc1cc(/C=C2/C(=O)N(C)C(=S)N2C)ccc1OCc1cccc(F)c1	0	66	0	0	0	0
O=[N+]([O-])c1ccc(Nc2ccccc2O)c2nonc12	0	232	0	0	0	0
Cc1ccc(CNC(=O)[C@]2(C)CCC[C@@]3(C)C4CC[C@@]5(C)C[C@]4(CCC32)CC5=O)cc1 (stereo partly drawn)	0	0	-	95	0	-
COc1ccc(C(=O)CNc2ccccc2Br)cc1	0	0	0	0	0	0
S=C(NCCc1ccccc1)Nc1ncccn1	0	0	-	0	0	-
C[C@H](CO)N1C[C@H](C)[C@H](CN(C)C(=O)Nc2ccc3c(c2)OCO3)OCc2ccccc2-c2c(n(C)c3ccccc23)C1=O	0	-	-	-	-	-
CN(C)C(=O)C[C@@H]1CC[C@H]2[C@@H](COc3ccc(NC(=O)C4CC4)cc3C(=O)N2C)O1	0	-	-	-	-	-
COc1ccc(NC(=O)Nc2ccc3c(c2)CC(=O)N([C@@H](C)CO)C[C@@H](C)[C@@H](CN(C)C(=O)Nc2c(C)noc2C)O3)cc1	0	-	-	-	-	-
O=C(NNC(=O)c1cccc2ccccc12)c1ccccc1O	0	0	0	29	0	0
C[C@@H]1CN([C@@H](C)CO)C(=O)c2cc(N(C)C)ccc2O[C@@H]1CN(C)S(=O)(=O)c1ccc(Cl)cc1	0	-	-	-	-	-
CC(=O)c1cnc2cc(-c3ccc(C)cc3)nn2c1C	0	0	0	0	0	0
C/C(=N\Nc1nc2ccccc2s1)c1ccc(Br)s1	-	0	0	145	0	0
C[C@@H]1CCCCO[C@@H](CN(C)Cc2ccc3c(c2)OCO3)[C@H](C)CN([C@@H](C)CO)C(=O)c2cc(NS(=O)(=O)c3cccs3)ccc2O1	0	-	-	-	-	-
Cc1cc(C(=O)N/N=C/c2ccc3c(c2)OCO3)c(C)o1	0	0	0	0	0	0
O=C(NNC(=O)c1cc(Br)ccc1O)c1csc(N2CCOCC2)n1	0	0	-	76	0	-
Cc1noc(C)c1NC(=O)N(C)C[C@H]1OCCCC[C@@H](C)Oc2ccc(NS(=O)(=O)c3cccs3)cc2C(=O)N([C@H](C)CO)C[C@H]1C	0	-	-	-	-	-
CN(C)CCNC(=O)c1onc(CSc2ccc(F)cc2)c1C(=O)NCCN(C)C	0	0	0	33.8	0	-
COc1cc2c(cc1OC)C1=CC(=O)C(=O)N1C(C)(C)C2	-	55	0	0	0	0
COc1ccc(CNC(=S)NC2CCCC2)cc1	0	0	0	0	0	0
CC(NNC(=S)N1CCN(c2ccccn2)CC1)c1nccc2ccccc12 (stereo not drawn)	-	0	-	149	0	-
N#C/C(=C/c1ccc(-c2cc(C(=O)O)cc(C(=O)O)c2)o1)c1nc2ccccc2s1	-	-	0	-	-	0
Cc1ccccc1-c1noc(-c2ccc(O)cc2)n1	0	0	0	129	0	0
C[C@H]1CCCCO[C@H](CN(C)C(=O)C2CCCCC2)[C@@H](C)CN([C@@H](C)CO)C(=O)c2cc(NS(=O)(=O)c3cn(C)cn3)ccc2O1	0	-	-	-	-	-
O=C(CCNS(=O)(=O)c1ccc(Br)s1)NC1CCCC1	0	0	0	0	0	0
COc1ccc(CN(C)C[C@H]2OCCCC[C@H](C)Oc3ccc(NC(=O)Nc4c(C)noc4C)cc3C(=O)N([C@@H](C)CO)C[C@@H]2C)cc1	0	-	-	-	-	-
COc1ccc(NC(=O)Nc2ccc3c(c2)CC(=O)N([C@H](C)CO)C[C@@H](C)[C@@H](CN(C)C(=O)NC(C)C)O3)cc1	0	-	-	-	-	-
COc1ccc(NC(=O)N(C)C[C@@H]2OCCCC[C@@H](C)Oc3ccc(NS(=O)(=O)c4c(C)noc4C)cc3C(=O)N([C@@H](C)CO)C[C@H]2C)cc1	0	-	-	-	-	-
Cc1cccc(NC(=O)NNC(=O)c2ccc3ccccc3c2O)c1	0	0	0	58	0	0

Source: PubChem
